Data published in the supplement of paper PMC9262897, “Low-cost anti-mycobacterial drug discovery using engineered E. coli” (Nature Communications, 2022).
Structures can show the parent of a compound that is named as a salt. ± gives the standard deviation of the averaged measurements.

System: E. coli TESEC Mtb Alr
Assay: growth (OD600 after 10 h); higher = more growth (less inhibition)
Settings: compound 0.1 mM
Method: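 TESEC Mtb Alr E. coli, or the Alr+ wild-type control, in 384-well plates with Prestwick library compounds at 0.1 mM and 1% DMSO, across arabinose induction levels of 1E3 to 1E7 nM. Growth is read as OD600 after 10 h at 37 °C in triplicate biological replicates.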

[1] = arabinose 1000 nM, raw OD600 reference: median of DMSO wells 0.294, cell-free background 0.041
[2] = arabinose 10000 nM, raw OD600 reference: median of DMSO wells 0.264, cell-free background 0.041
[3] = arabinose 100000 nM, raw OD600 reference: median of DMSO wells 0.201, cell-free background 0.041
[4] = arabinose 1000000 nM, raw OD600 reference: median of DMSO wells 0.193, cell-free background 0.041
[5] = arabinose 10000000 nM, raw OD600 reference: median of DMSO wells 0.146, cell-free background 0.041

In the case of `Cn1ccnc1S` [Methimazole], the growth [1] is reported as 0.32 ± 0.018, the growth [2] is reported as 0.275 ± 0.0076 and the growth [3] is reported as 0.195 ± 0.011. The growth [4] was 0.191 ± 0.0034 and the growth [5] was 0.16 ± 0.0067.

`COC(=O)C1=C(C)NC(C)=C(C(=O)OCCN(C)Cc2ccccc2)C1c1cccc([N+](=O)[O-])c1` (stereo not given) [Nicardipine hydrochloride] was tested, and the growth [1] was 0.0453 ± 0.0013, the growth [2] was 0.04637 ± 0.00021 and the growth [3] was 0.049 ± 0.0015. The growth [4] was 0.045 ± 0.0027 and the growth [5] was 0.0566 ± 0.0042.

`CCC1(c2ccccc2)C(=O)NCNC1=O` [Primidone] showed a growth [1] of 0.296 ± 0.0094, a growth [2] of 0.255 ± 0.0076 and a growth [3] of 0.201 ± 0.012. It also gave a growth [4] of 0.18 ± 0.0097 and a growth [5] of 0.144 ± 0.0039.

`NC(Cc1cc(I)c(Oc2cc(I)c(O)c(I)c2)c(I)c1)C(=O)O` (stereo not given) [Thyroxine (L)] showed a growth [1] of 0.2363 ± 0.0021, a growth [2] of 0.284 ± 0.006 and a growth [3] of 0.196 ± 0.021. It also gave a growth [4] of 0.154 ± 0.0089 and a growth [5] of 0.185 ± 0.0093.

For `CC(=O)O[C@@]12CO[C@@H]1C[C@H](O)[C@@]1(C)C(=O)[C@H](O)C3=C(C)[C@@H](OC(=O)[C@H](O)[C@@H](NC(=O)OC(C)(C)C)c4ccccc4)C[C@@](O)([C@@H](OC(=O)c4ccccc4)[C@H]21)C3(C)C` [Docetaxel], the growth [1] was 0.34 ± 0.0038, the growth [2] was 0.299 ± 0.014 and the growth [3] was 0.311 ± 0.094. The growth [4] was 0.134 ± 0.011 and the growth [5] was 0.206 ± 0.02.

Compound `Nc1ccc(S(=O)(=O)Nc2cnc3ccccc3n2)cc1` [Sulfaquinoxaline sodium salt] has a growth [1] of 0.266 ± 0.02, a growth [2] of 0.171 ± 0.004 and a growth [3] of 0.21 ± 0.0087. For the same compound, the growth [4] was 0.1074 ± 0.00085 and the growth [5] was 0.137 ± 0.0051.

Work on `CCN(CCO)CCCC(C)Nc1ccnc2cc(Cl)ccc12` (stereo not given) [Hydroxychloroquine sulfate] yielded a growth [1] of 0.282 ± 0.011, a growth [2] of 0.27 ± 0.0028 and a growth [3] of 0.19 ± 0.015. The growth [4] was 0.1939 ± 0.0019 and the growth [5] was 0.147 ± 0.0019.

With `Nc1nc2n[nH]nc2c(=O)[nH]1` [Azaguanine-8] the growth [1] was 0.241 ± 0.0083, the growth [2] was 0.194 ± 0.0047 and the growth [3] was 0.239 ± 0.0079. For the same compound, the growth [4] was 0.143 ± 0.0028 and the growth [5] was 0.132 ± 0.009.
